High-throughput results (PubChem BioAssay)
A selection: hits, their analogues and other compounds. The true share with any hit is near 10%.
NIH3T3 tox: Cytotoxic Profiling in NIH 3T3 Cell Line of Diverse Libraries Using Quantitative High-Throughput Screening | Potency, µM (titrated, usually from 96.7 µM), actives largely listed as inhibitors | NIH 3T3 viability, CellTiter-Glo ATP luminescence, 48-72 h | hit rate 4.3% among 94,000; further: nearly all actives have a fitted effect of over 55% in size
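Cells were seeded at 400 per well, treated with pin-transferred compound, and kept 48 or 72 hr at 37 °C before CellTiter-Glo addition and luminescence imaging of cellular ATP.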
GPT2 inh: Primary qHTS assay for inhibitors of Glutamate pyruvate transaminase 2 (GPT2); Alanine aminotransferase 2 (Homo sapiens), Q8TD30; Recombinant GPT2, coupled pyruvate oxidase/HRP Amplex Red fluorescence; Potency, µM (series often up to 57.7 µM), usual class: inhibitors; hit rate 0.25% among 100,000; further: nearly all actives have a fitted effect of over 60% in size
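Inhibition is scored from Amplex Red fluorescence generated when pyruvate oxidase and HRP act on pyruvate released by GPT2. Reactions contain 10ng/uL enzyme, 250uM a-KG and 2mM L-alanine and run 30 min at room temperature.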
hNpr1 antagonist: Natriuretic polypeptide receptor (hNpr1) antagonism - Primary qHTS | Potency, µM (top dose mostly 46.3 µM), usual class: inhibitors | hit rate 1.6% among 76,000 | HEK293 hNpr1 GloSensor cGMP, ANP-stimulated luminescence | Atrial natriuretic peptide receptor 1 (Homo sapiens), P16066; calls by dose curve; further: nearly all actives have a fitted effect of over 60% in size
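Compound pre-incubated 30 min at room temperature on GloSensor-loaded HEK293 cells stably carrying hNpr1 and the pGS-40F cGMP biosensor. Stimulation uses hNppA at 0.1 nM final; luminescence is taken at baseline and 20 min post-agonist.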
HEK cytotox: Cytotoxic Profiling in HEK 293 Cell Line of Diverse Libraries Using Quantitative High-Throughput Screening; Potency, µM (top dose mostly 115 µM), hits mostly inhibitors; hit rate 6.6% among 94,000; HEK 293 viability, ATP luminescence (CellTiter-Glo), 48-72 h; further: nearly all actives have a fitted effect of over 60% in size
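qHTS cytotoxicity; HEK 293, 250 cells/well; compound pinned; 48 or 72 hr, 37 degree Celsius, 5% CO2, 95% humidity; CellTiter-Glo, 10 min RT; luminescence (ATP).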
FLuc inh: Firefly luciferase inhibition profiling of diverse chemical library using quantitative high-throughput screening; hit rate 2.5% among 76,000; Luciferin 4-monooxygenase (Photinus pyralis), P08659; Potency, µM (top dose mostly 115 µM), hits mostly inhibitors; purified P. pyralis luciferase, luminescence, biochemical; further: nearly all actives have a fitted effect of over 65% in size
Target sequence (P08659 whole entry, looked up): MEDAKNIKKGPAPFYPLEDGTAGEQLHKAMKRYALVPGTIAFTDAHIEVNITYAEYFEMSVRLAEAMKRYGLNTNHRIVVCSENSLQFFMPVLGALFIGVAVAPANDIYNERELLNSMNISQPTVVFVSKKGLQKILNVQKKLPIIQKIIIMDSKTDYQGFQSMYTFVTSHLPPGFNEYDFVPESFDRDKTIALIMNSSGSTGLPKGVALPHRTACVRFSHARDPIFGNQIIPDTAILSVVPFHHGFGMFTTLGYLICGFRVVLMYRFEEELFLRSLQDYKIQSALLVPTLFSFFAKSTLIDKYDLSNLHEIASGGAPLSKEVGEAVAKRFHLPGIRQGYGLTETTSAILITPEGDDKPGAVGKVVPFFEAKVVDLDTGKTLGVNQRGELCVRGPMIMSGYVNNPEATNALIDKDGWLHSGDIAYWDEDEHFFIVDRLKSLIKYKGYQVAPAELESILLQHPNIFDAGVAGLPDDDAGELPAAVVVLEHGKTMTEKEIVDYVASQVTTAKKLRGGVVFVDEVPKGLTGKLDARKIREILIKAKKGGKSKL
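Inhibitors were tested against purified firefly luciferase in a biochemical, low-substrate format (both substrates at 10uM) and luminescence measured with a CCD imager.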
Large screens that a line does not name were inactive. Unless noted, the call rests on the fitted dose curve; in most records, active means well fitted curve in the direction sought with a large enough effect; inconclusive means small, poorly fitted or top-dose-only effect, or another doubt; inactive means no such curve, though single readings can be large; an effect the other way counts as inactive or inconclusive.

COc1ccc(C(=O)Nc2cccc(-c3nnc4n3CCCC4)c2)cc1OC	HEK cytotox inconclusive
Cc1ccc(-c2nnc(C3CN(C(=O)c4cccs4)CC34CCOCC4)o2)cc1 (stereo not drawn)	GPT2 inh inconclusive, HEK cytotox inconclusive
COc1cc(F)ccc1-c1cc2c(ccn2CC2CCN(C)CC2)c(N2CCOCC2)n1	NIH3T3 tox 70.8µM, HEK cytotox 100µM
CN1CCC(Cn2ccc3c(N4CCOCC4)nc(-c4cccc(C(N)=O)c4)cc32)CC1	NIH3T3 tox 100µM, HEK cytotox inconclusive
Cc1ccsc1C(=O)N1CCC(CCC(=O)N2CCC(Cc3ccccc3)CC2)CC1	NIH3T3 tox inconclusive, hNpr1 antagonist inconclusive, HEK cytotox 44.7µM
CCN(CC)C(=O)N1CCC(c2noc(COc3ccc(F)cc3)n2)C1 (stereo not drawn)	NIH3T3 tox inconclusive, HEK cytotox 45µM (no result: hNpr1 antagonist, FLuc inh)
CN1CCN(C(=O)c2ccc(-c3ccc(N4CCSCC4)nc3)cc2)CC1	NIH3T3 tox inconclusive, HEK cytotox inconclusive, FLuc inh 35µM
O=C(NC1CCN(c2ccc3nnc(-c4ccccc4)n3n2)CC1)c1ccccc1F	HEK cytotox inconclusive (no result: GPT2 inh, hNpr1 antagonist, FLuc inh)
CNc1nc(C(=O)N2CCC3(CCCN(CCOC)C3=O)C2)cs1 (stereo not drawn)	none
C[C@H]1CCCN1C(=O)c1nnc(COc2cccc(Cl)c2)n1-c1ccccc1	NIH3T3 tox inconclusive, HEK cytotox inconclusive
Cc1noc(C)c1-c1cc2cc(C(C)C)oc2c(NC2CCOCC2)n1	NIH3T3 tox inconclusive, HEK cytotox 100µM
CC(C)CCNC(=O)N1CC(C(=O)N(C)C)C2(CCOCC2)C1 (stereo not drawn)	NIH3T3 tox inconclusive
Cc1sc2ccn(CC(C)C)c(=O)c2c1C(=O)N1CCC(C)CC1	HEK cytotox 45µM
Cc1c(C(=O)NC[C@H]2C[C@@H]3C=C[C@H]2C3)sc2ncnc(NCCc3ccccn3)c12	none
Cn1c(CN2C[C@H](O)C[C@H]2c2nc(-c3ccc(OC(F)(F)F)cc3)no2)nc2ccccc21	HEK cytotox inconclusive, FLuc inh 40µM
O=C(Nc1cccc(F)c1)c1cc(-c2ccc[nH]2)n[nH]1	hNpr1 antagonist inconclusive, FLuc inh 2.2µM
CCN(CC)CCNC(=O)c1ccc2c(c1)n(Cc1cccc(F)c1)c(=O)c1ccnn12	NIH3T3 tox 32µM, HEK cytotox 32µM
O=C(Cc1cccc(Cl)c1)NC1CCCN(c2ccc3nnc(C4CC4)n3n2)C1 (stereo not drawn)	none (no result: GPT2 inh, hNpr1 antagonist, FLuc inh)
COc1ccccc1CCC(=O)N1c2ccccc2CC1c1nc(C2CC2)no1 (stereo not drawn)	NIH3T3 tox inconclusive, HEK cytotox inconclusive
O=C(NC1CCCCCC1)c1ccc2oc(-c3ccncc3)nc2c1	HEK cytotox 35.5µM (no result: hNpr1 antagonist, FLuc inh)
O=S(=O)(Cc1ccccc1)N1CCCC(OCc2noc(C3CCOCC3)n2)C1 (stereo not drawn)	none (no result: hNpr1 antagonist, FLuc inh)
Cc1cccc(C(=O)N2CCCC(N3CCN(c4cccc(C(F)(F)F)c4)CC3)C2)c1 (stereo not drawn)	HEK cytotox inconclusive
CN(C)c1ccc(CN2CCOC[C@H]2c2ncc(-c3cccc(Cl)c3)[nH]2)cc1	NIH3T3 tox inconclusive, GPT2 inh inconclusive, HEK cytotox 112µM
CCOC(=O)c1ccc(NC(=O)Cn2c(N3CCN(c4ccccc4)CC3)nc(C)cc2=O)cc1	NIH3T3 tox 31.6µM, HEK cytotox 39.8µM
